Source: PubChem BioAssay (Tox21)
Inconclusive results are not listed. Activity calls are given as the source filed them. The call rests on the fitted dose curve.

Experiments:
[1] = molecular target: Acetylcholinesterase (Homo sapiens) (UniProt P22303); experiment: Acetylcholinesterase (AChE) small molecule antagonists: colormetric cell-based qHTS assay (AID 1347395); further: nearly all actives have a fitted effect of over 30% in size
Method in brief: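 Neuroblastoma line SH-SY5Y supplied the enzyme; cells were preincubated with compound for 30 min at 37 C and 5% CO2. Acetylthiocholine with DTNB was then added for 90 min at 37 C, and thiocholine was measured by colour.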

[2] = molecular target: Acetylcholinesterase (Homo sapiens) (UniProt P22303); experiment: Acetylcholinesterase (AChE) small molecule antagonists: enzyme-based qHTS assay (AID 1347397); settings: Potency: AChE enzyme activity inhibition; outcome: AChE enzyme activity inhibition; further: nearly all actives have a fitted effect of over 55% in size
Method in brief: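 Colorimetric DTNB readout of acetylthiocholine hydrolysis, 10 min at room temperature, after 30 min room-temperature exposure of 50 mU/mL recombinant human enzyme to compound; DMSO vehicle control.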

[3] = molecular target: Acetylcholinesterase (Homo sapiens) (UniProt P22303); experiment: Acetylcholinesterase (AChE) small molecule antagonists: fluorescence cell-based qHTS assay (AID 1347398); settings: Potency: AChE activity; outcome: AChE activity; further: nearly all actives have a fitted effect of over 50% in size
Method in brief: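 Cellular AChE activity read as thiocholine from acetylthiocholine hydrolysis, detected by Thiolite Green fluorescence at 490/520 nm after 40 min at room temperature. Compounds were pre-incubated 30 min at 37 C on adherent SH-SY5Y cells.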

[4] = molecular target: Acetylcholinesterase (Homo sapiens) (UniProt P22303); experiment: Acetylcholinesterase (AChE) small molecule antagonists: enzyme-based qHTS assay with human liver microsomes (AID 1347399); settings: Potency: qHTS inhibition; outcome: qHTS inhibition; further: nearly all actives have a fitted effect of over 60% in size
Method in brief: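 Recombinant human AChE (50 mU/mL in the enzyme mix) and human liver microsomes (0.25 mg/mL final) were preincubated with compound and NADPH (0.25 mg/mL final) for 30 min at 37 C. Acetylthiocholine/DTNB was then added; thiocholine was read colorimetrically after 10 min at room temperature.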
On the % scale 0 is the no-effect control and ±100 the full control effect.

Chain of Acetylcholinesterase (Homo sapiens) (P22303 whole entry, looked up): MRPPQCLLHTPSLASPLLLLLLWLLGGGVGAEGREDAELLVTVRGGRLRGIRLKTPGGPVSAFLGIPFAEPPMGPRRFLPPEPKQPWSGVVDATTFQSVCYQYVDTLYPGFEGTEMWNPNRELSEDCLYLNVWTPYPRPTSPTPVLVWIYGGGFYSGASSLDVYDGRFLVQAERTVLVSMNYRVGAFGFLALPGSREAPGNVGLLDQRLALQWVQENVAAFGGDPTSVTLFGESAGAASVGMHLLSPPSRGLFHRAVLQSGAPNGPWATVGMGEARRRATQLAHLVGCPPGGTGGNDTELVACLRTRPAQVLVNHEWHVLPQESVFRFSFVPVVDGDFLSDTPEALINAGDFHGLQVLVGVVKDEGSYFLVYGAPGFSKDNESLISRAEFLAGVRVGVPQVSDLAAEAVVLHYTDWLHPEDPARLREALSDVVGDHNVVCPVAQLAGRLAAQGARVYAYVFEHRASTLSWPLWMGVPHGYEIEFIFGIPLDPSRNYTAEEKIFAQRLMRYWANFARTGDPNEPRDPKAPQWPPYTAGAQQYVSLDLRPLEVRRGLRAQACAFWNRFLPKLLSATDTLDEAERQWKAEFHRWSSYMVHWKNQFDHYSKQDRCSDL

CCCCCCCCCCCCS(=O)(=O)Cl
inactive: activity, negative = inhibition [1] -0.822% [at 23.6 µM] | activity change, negative = inhibition [2] 0.136% [at 23.6 µM] | activity change, negative = inhibition [3] 0.319% [at 23.8 µM] | activity change, negative = inhibition [4] 0.324% [at 23.6 µM]

CC(C)(C)NCC(O)COc1ccc(NC(=O)NC2CCCCC2)cc1 (centres undefined)
inactive: Potency [1] | Potency [2] | Potency [3] | Potency [4]

CCCN(CCC)CCc1cccc2c1CC(=O)N2
inactive: Potency [1] | Potency [2] | Potency [3] | Potency [4]

CCCCOC(=O)C(C)O (centres undefined)
inactive: Potency [1] | Potency [2] | Potency [3] | Potency [4]

COc1cccc(O)c1O
inactive: Potency [1] | Potency [2] | Potency [3] | Potency [4]

CCN(CC)C(=O)N(CC)CC
inactive: Potency [1] | Potency [2] | Potency [3] | Potency [4]
